Screening data deposited in PubChem BioAssay by National Center for Advancing Translational Sciences (NCATS).
Sm TGR inh – S. mansoni TGR enzyme inhibition; purified TGR, DTNB reduction, TNB absorbance 405 nm; Potency, µM (top dose mostly 114 µM), inactives show top-dose activity change, negative = inhibition, usual class: inhibitors; 360,000 compounds, 3% hits; further: potency means the concentration at half of the fitted maximal effect; nearly all actives have a fitted effect of over 60% in size
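Kinetic colorimetric format: TGR-catalysed, NADPH-driven DTNB reduction monitored via TNB absorbance. Enzyme dispensed at 20 nM; compound exposure 15 min at room temperature before reaction start.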
RE007 growth inh – less growth of the S. pombe RE007 Vpr strain. Potency, µM (highest dose often 92.2 µM), inactives show top-dose activity change, negative = less growth, actives largely listed as inhibitors. AID 651644. S. pombe RE007 Vpr strain, BacTiter-Glo ATP luminescence, 24 h. 360,000 compounds, 0.21% hits; active means well fitted falling curve with a large enough effect; inconclusive means small, poorly fitted or top-dose-only effect; inactive means no such curve, though single readings can be large or run the other way; further: potency means the concentration at half of the fitted maximal effect; nearly all actives have a fitted effect of over 50% in size
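Fission yeast RE007 carrying one integrated HIV-1 vpr copy, seeded at OD 0.01 in PMG+AL medium with 23 nL pinned compound. Grown 24 h at 30 degrees; viability read by BacTiter-Glo luminescence after 5 min.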
TbPYK inhibitor – inhibitors of Trypanosoma brucei pyruvate kinase. Q57TT1. 410,000 compounds, 0.12% hits. AID 624173. Potency, µM (titrated, usually from 76.8 µM), for inactives: top-dose activity, negative = inhibition, most hits filed as inhibitors. TbPYK enzyme, Kinase-Glo Plus ATP luminescence, 45 min; further: potency means the concentration at half of the fitted maximal effect; nearly all actives have a fitted effect of over 50% in size
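In this concentration-response screen, enzyme-free wells defined baseline while DMSO plates tracked drift. Each reaction combined TbPYK, substrate, compound and 130 uM ADP for 45 min at room temperature. Kinase-Glo Plus luminescence gave the signal.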
FBPA Giardia inh – blocks Giardia fructose-bisphosphate aldolase activity; A8B2U2; purified Giardia FBPA; Potency, µM (top dose mostly 59.6 µM), for inactives: at the highest dose activity, negative = inhibition, usual class: inhibitors; 290,000 compounds, 0.71% hits; further: potency means the concentration at half of the fitted maximal effect; nearly all actives have a fitted effect of over 55% in size
Target sequence (A8B2U2 whole entry, looked up): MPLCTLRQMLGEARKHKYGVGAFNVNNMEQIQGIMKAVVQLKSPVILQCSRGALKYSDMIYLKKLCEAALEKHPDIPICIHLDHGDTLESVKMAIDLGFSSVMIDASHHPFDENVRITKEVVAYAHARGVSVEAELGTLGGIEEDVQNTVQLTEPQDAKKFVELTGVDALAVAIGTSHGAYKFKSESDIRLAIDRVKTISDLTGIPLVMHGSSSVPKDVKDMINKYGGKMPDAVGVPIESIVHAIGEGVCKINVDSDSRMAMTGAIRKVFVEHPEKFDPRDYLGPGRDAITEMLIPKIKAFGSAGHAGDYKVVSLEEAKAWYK
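Giardia FBPA (40 nM reagent) was preincubated 10 min at RT with compound (up to 57.5 uM final), then substrate plus GAPDH/TPI/NAD/arsenate coupling system with diaphorase/resazurin was added; resorufin fluorescence (525/598 nm) was read after 20 min.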
HCMV inh – human cytomegalovirus inhibition; HFF cells, HCMV-luciferase reporter, 72 h; active compounds read low; activity change, negative = inhibition, % at 57.5 µM; 410,000 compounds, 4.5% hits; in the data active means activity change below about -60%; inconclusive means no clear call, values can overlap the other calls; inactive means above about -39%
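Compounds were evaluated in HFFs infected with an HCMV luciferase reporter virus (MOI 1 PFU/cell). Luciferase in lysates collected 72 h post infection served as the replication measure.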
FMDV antiviral – antivirals against foot and mouth disease virus; FMDV antiviral cell-based qHTS; Potency, µM (titrated, usually from 57.9 µM), for inactives: top-dose activity change, negative = inhibition, actives largely listed as inhibitors; 410,000 compounds, 1.2% hits; AID 1159524; calls by dose curve; tested in HEK293T cells; further: read-out not given here; potency means the concentration at half of the fitted maximal effect; nearly all actives have a fitted effect of over 45% in size
The depositor's hits bear a star; ? = inconclusive; nt = not tested or not shown; [ ] = remark or other dose. This is a sample that favours compounds with a hit; in the whole collection about 7.7% have one here. Unless noted, the call rests on the fitted dose curve; in most records, active means well fitted curve in the direction sought with a large enough effect; inconclusive means small, poorly fitted or top-dose-only effect, or another doubt; inactive means no such curve, though single readings can be large; an effect the other way counts as inactive or inconclusive. On the % scale 0 is the no-effect control and ±100 the full control effect.

SMILES	Sm TGR inh	RE007 growth inh	TbPYK inhibitor	FBPA Giardia inh	HCMV inh	FMDV antiviral
CC[n+]1c(/C=C2\Sc3ccccc3N2C)ccc2cccc(C)c21	nt	?	-0.4%	9.6%	-101.0*	4.47µM*
Cc1ccc(S(=O)(=O)Nc2ccc(O)c3ccccc23)c(C)c1	8.91µM*	-9.8%	-20.3%	?	?	-11.7%
Cc1nc2ccc(C(=O)N3CCN(c4ccccn4)CC3)cc2s1	18.1%	-22.3%	-7.4%	5.6%	-93.4*	-6.7%
COc1cc(CNc2ncnc3c2ncn3[C@H]2CN(Cc3ccc(C(=O)O)cc3)C[C@@H](CO)O2)cc(OC)c1OC	nt	-6.2%[18.4 µM]	2.7%	nt	-10.5	-16.2%
COc1ccc(-c2[nH]ncc2CN2CCC(C(=O)N3CCOCC3)CC2)c(F)c1	7.6%	11.4%	-0.5%	2.6%	-62.9*	-5.1%
Cc1ccc(N=C2N=C(N)c3ccccc32)cc1C	nt	-0.5%	-9.7%	nt	-62.7*	-6.2%
COC(=O)[C@@H]1CCCN1C(=O)c1c(OC)cc(=O)n2c1CCN(Cc1ccc3c(c1)CCO3)CC2	nt	nt	nt	nt	nt	-4.8%
N=c1n(CCO)c2ccccc2n1CCOc1ccc(F)cc1	-6.4%	nt	-7.5%	nt	-4.8	-24.4%
CCc1nn(CC(=O)NCc2ccco2)c(=O)c2cc3c(OC)cccc3n12	3.1%	nt	6.4%	nt	10.9	7.4%
CCOC(=O)C1(CCOc2ccccc2)CCN(Cc2cc(OC)c(O)c(OC)c2)CC1	39.8µM*	1.2%	-2.4%	?	-24.9	?
C=CCN1CC(COCCCC)Oc2ccc(Cl)cc2S1(=O)=O (configuration not stated)	nt	nt	nt	nt	-31.3	nt
CCCn1c(=O)c2sccc2n2c(CCCC(=O)N3CCN(c4cccc(C)c4C)CC3)nnc12	-2.6%	nt	1.6%	nt	-16.7	15.8µM*
CSc1ccc(C2c3c(oc4ccc(F)cc4c3=O)C(=O)N2c2ccc(C)cn2)cc1 (configuration not stated)	7.0%	nt	6.3%	nt	6.7	19.6%
CC(=O)Oc1c(Br)cc(N(C(C)=O)S(=O)(=O)c2ccccc2)c2ccccc12	3.55µM*	2.1%	-18.4%	28.2µM*	-27.1	-2.0%
Cc1ccc([N+](=O)[O-])cc1NC(=O)c1ccc2c(c1)OCO2	nt	-16.3%	0.2%	-0.1%	6.9	5.1%
O=C(O)c1ccc(NC(=O)C(c2ccccc2)c2ccccc2)cc1	10.4%	2.8%	-4.5%	15.4%	-5.7	-6.3%
O=c1[nH]c2cc(Cl)cc([N+](=O)[O-])c2c2ccc(Cl)cc12	nt	-18.5%	2.7%	nt	-22.1	-2.9%
Cc1noc(/C=C/c2ccco2)c1S(=O)(=O)N1CCC(C(=O)N2CCc3ccccc3C2)CC1	11.2µM*	-4.6%	-3.4%	-3.9%	nt	-21.9%
COc1ccc(CN2C(=O)C(NC(=O)c3ccccc3OC)(C(F)(F)F)N=C2c2ccccc2)cc1 (configuration not stated)	9.1%	nt	2.5%	nt	-28.2	-5.7%
COc1ccc2nc(Cl)c(C3CC(c4ccco4)=NN3C(=O)CCCC(=O)O)cc2c1 (configuration not stated)	8.91µM*	-8.0%	-21.7%	-8.1%	-36.2	3.1%
CCOC(=O)/C=C/C(=O)Nc1nccs1	39.8µM*	-29.4%	5.2%	7.6%	-0.4	?
Cc1nn(C)c(C)c1NC(=O)CCSc1nc(-c2ccco2)cc(C(F)(F)F)n1	?	12.0%	-3.9%	0.2%	?	0.0%
COc1ccc(-c2n[nH]c(=S)n2-c2cc(OC)ccc2OC)cc1	6.4%	5.5%	2.82µM*	0.3%	-11.9	14.7%
CC(C)NC[C@@H](O)c1ccc(O)c(O)c1	?	1.2%[18.4 µM]	-7.3%	7.06µM*	-28.4	-20.0%
Cc1cc(C(=O)NCc2nnc3n2CCN(Cc2ccc4c(c2)Cc2ccccc2-4)CC3)c(C)o1	nt	nt	nt	nt	nt	-27.6%
SMILES	Sm TGR inh	RE007 growth inh	TbPYK inhibitor	FBPA Giardia inh	HCMV inh	FMDV antiviral
CN(C)S(=O)(=O)c1cccc(N=c2scc(-c3ccc4c(c3)NC(=O)CO4)n2CC2CCCO2)c1 (configuration not stated)	-7.4%	7.7%	-16.8%	-12.1%	?	28.2µM*
CC(C)c1ccc(-c2nnc3n(CCc4ccccc4)c(=O)c4ccccc4n23)cc1	43.9%	nt	-12.2%	nt	15.8	28.2µM*
COc1ccc2c(c1)c1c(c(=O)n(-c3cc(Cl)ccc3C)c(=O)n1CC(=O)N1CCCC1)n2C	4.4%	nt	-11.7%	nt	-29.8	-25.8%
COCCSc1ccccc1C(=O)Nc1ccc(Cl)cn1	3.5%	?	-11.0%	-10.0%	-68.5*	-22.9%
COc1ccc(S(=O)(=O)NCc2ccncc2)cc1NC(=O)c1ccccc1F	-1.5%	-6.0%	3.0%	nt	-88.5*	33.9%
CC(C)C(=O)Nc1nnc(S(=O)(=O)N(C)Cc2ccc(F)cc2)s1	1.8%	nt	-1.9%[15.4 µM]	nt	?	-1.6%
CCSc1nnc2ccc(-c3ccco3)nn12	35.5µM*	4.5%	-0.1%	1.3%	0.0	-4.0%
O=S(=O)(c1ccccc1)N1CCN(CC(O)COc2ccc3c(c2)CCC3)CC1 (configuration not stated)	17.7%	8.5%	-0.3%	-1.6%	-20.1	nt
CCN(Cc1ccccc1)C(=O)COC(=O)c1cc(S(=O)(=O)Nc2c(C)n(C)n(-c3ccccc3)c2=O)ccc1C	-5.9%	0.7%	-4.3%	7.9%	-64.7*	14.2%
Cc1cccc(N2CCN(C(=O)CSCc3c(C)noc3C)CC2)c1C	5.4%	18.7%	5.4%	0.7%	nt	?
COc1ccccc1N=c1oc2cc(O)ccc2cc1C(N)=O	-0.4%	8.91µM*	-3.0%	10.4%	-35.7	29.6%
COc1ccc(-n2c(-c3ccc(Cl)cc3Cl)n[nH]c2=S)c(OC)c1	-11.6%	7.9%	-20.7%	10.8%	-0.7	21.7%
O=C(NCc1ccccc1Cl)c1cnc2sc(N3CCCCC3)nn2c1=O	2.5%	nt	3.2%	nt	-4.2	-23.0%
FC(F)(F)c1nc(=S)c2ccccc2[nH]1	2µM*	4.0%	?	?	-2.8	-14.1%
COc1cc2ccccc2cc1C(=O)N1CCN(c2ccccn2)CC1	-3.8%	10.2%	5.0%	5.9%	-62.7*	-12.7%
Cc1oc2ncnc(N3CCCCC3)c2c1C(=O)Nc1cccc(Cl)c1C	-1.1%	nt	0.0%	nt	?	-17.1%
CCc1sc(C(=O)Nc2cc(Cl)ccc2N2CCCCC2)cc1C	2.3%	2.9%	1.9%	0.5%	-62.8*	-6.9%
COc1ccc(N2C(=O)[C@@H]3[C@H](C2=O)[C@H]2c4ccccc4C=CN2[C@@H]3C(C)=O)cc1	39.8µM*	nt	-14.2%	?	-33.4	-24.6%
CNc1ncnc2c1ncn2[C@H]1C[C@H](OP(=O)(O)O)[C@@H](COP(=O)(O)O)O1	nt	nt	nt	1.9%	nt	nt
